Source: PubChem BioAssay
Gal4-VP16 FLuc: Gal4-VP16 reporter inhibition counter-screen. AID 2546. Potency, µM (titrated, usually from 53.6 µM), actives largely listed as inhibitors. actives 3.5% (n = 310,000). Drosophila S2 Gal4-VP16 UAS-luciferase, luminescence, 20 h;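 note: Gal4-VP16 expression switched on by copper sulfate through the metallothionein promoter; nearly all actives have a fitted effect of over 50% in size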
RORgamma inh: inhibitors of mouse ROR gamma transcriptional activity. P51450. Drosophila S2 Gal4-RORgamma UAS-luciferase reporter, 20 h. Potency, µM (titrated, usually from 53.6 µM), most hits filed as inhibitors. actives 5.4% (n = 310,000). AID 2551; note: nearly all actives have a fitted effect of over 60% in size
Target sequence (P51450 whole entry, looked up, the tested form may be a part): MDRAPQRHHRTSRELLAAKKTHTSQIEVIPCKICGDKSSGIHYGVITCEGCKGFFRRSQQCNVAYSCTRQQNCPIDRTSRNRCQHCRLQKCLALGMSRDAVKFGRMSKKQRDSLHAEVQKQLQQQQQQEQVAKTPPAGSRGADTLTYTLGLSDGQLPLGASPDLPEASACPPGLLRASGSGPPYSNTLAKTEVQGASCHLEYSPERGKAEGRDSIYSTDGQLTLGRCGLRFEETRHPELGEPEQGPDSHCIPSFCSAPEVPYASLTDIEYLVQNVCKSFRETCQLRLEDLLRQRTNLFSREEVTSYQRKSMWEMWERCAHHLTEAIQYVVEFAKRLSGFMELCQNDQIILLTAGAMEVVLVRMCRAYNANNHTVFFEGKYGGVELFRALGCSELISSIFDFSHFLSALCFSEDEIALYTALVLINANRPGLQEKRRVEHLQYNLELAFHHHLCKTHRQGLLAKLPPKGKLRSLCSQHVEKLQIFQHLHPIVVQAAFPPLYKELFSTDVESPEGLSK
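Compounds are pin-transferred onto Drosophila Schneider cells expressing a copper-inducible Gal4–ROR gamma transactivation domain fusion. After 1 hr, copper sulfate is added to 700 uM final; luciferase is read 20 hr later.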
p53 reactivator: mutant p53 re-activation in reporter cells; H1299 p53-A138V BP100-luciferase reporter, luminescence, 24 h; Potency, µM (highest dose often 92.2 µM), actives largely listed as activators; AID 504706; actives 0.063% (n = 320,000); note: nearly all actives have a fitted effect of over 45% in size
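p53-null H1299 cells stably carrying temperature-sensitive p53-A138V and a BP100-luciferase reporter were pinned with compounds (4-point, 1:5 series) and held 24 hrs at 37 deg C. Luminescence was read 10 min after detection reagent.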
ELG1 DNA repair: inhibitors of ELG1-dependent DNA repair in HEK293T cells | HEK293T ELG1-luciferase reporter, luminescence, 16 h; DNA damage induced by 5-fluorouridine | Potency, µM (highest dose often 46.1 µM), hits mostly inhibitors | actives 2.3% (n = 330,000) | AID 504467; note: nearly all actives have a fitted effect of over 55% in size
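Cells (2,000 per well) received 5-fluorouridine plus test compound or DMSO and were incubated 16 hr at 37 °C, 5% CO2. Luciferase activity was read by luminescence 30 min after ONE-Glo addition; signal suppression marked inhibition of damage-induced ELG1 function.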
Giardia killer: kills Giardia lamblia; Giardia lamblia trophozoite viability; activity change, % at 7.66 µM, hits read low; actives 0.15% (n = 340,000); AID 540267; in the data active = activity change below about -80%; inconclusive = between about -30% and that limit;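 note: parasites exposed to compound for two days anaerobically before the ATP read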
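Luminescence from cellular ATP indicates surviving trophozoites (100 cells/well) following 48 hrs anaerobic compound treatment at 37 deg C; signal develops 15-30 min at room temperature.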
BRCA1 expr up: activators of BRCA1 expression; MCF7-BRCA1-FFLuc reporter, luminescence, 48 h; response scale: scaled: vehicle 0%, 10 µM genistein 100%; actives 1.1% (n = 380,000); Potency, µM (highest dose often 46.1 µM), hits mostly activators; note: nearly all actives have a fitted effect of over 80% in size
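Luminescence from a BRCA1-driven firefly luciferase in MCF7 cells was the read-out, taken 15 min after substrate addition following 48 h compound exposure at 37 °C. Data were normalized to a 10 microM genistein control and DMSO vehicle.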
Hits are given with their value; – = inactive; ? = inconclusive; · = not tested or not shown; [ ] = remark or other dose. Hits are enriched below; roughly 7.6% of the tested compounds scored in any of these assays. Unless noted, calls come from the whole dose curve; as a rule, active = well fitted curve in the direction sought with a large enough effect; inconclusive = small, poorly fitted or top-dose-only effect, or another doubt; inactive = no such curve, though single readings can be large; an effect the other way counts as inactive or inconclusive.

SMILES | Gal4-VP16 FLuc | RORgamma inh | p53 reactivator | ELG1 DNA repair | Giardia killer | BRCA1 expr up
CC(=O)N(C)c1ccc(N=NC2C(=O)N(C(N)=S)N=C2C)cc1 (configuration not stated) | 2µM | 1µM | · | ? | – | 3.98µM
COc1cccc(NC(=O)/C=C/c2ccccc2[N+](=O)[O-])c1 | – | –[10 µM] | ? | ? | – | 3.16µM
O=C(CSc1ccccc1)Nc1ccc(-c2nc3ccccc3[nH]2)cc1 | ? | ? | · | ? | – | ?
O=C(NCCc1ccccc1)c1cccc(NC(=O)C2CC2)c1 | · | · | · | · | – | 6.31µM
O=C(CCNC(=O)N1CCn2c1nc1ccccc12)NCc1ccc(F)cc1 | – | – | – | – | – | –
CCCCOC1(c2ccccc2)NC(=S)NN=C1c1ccccc1 (configuration not stated) | ? | 10µM | – | – | · | ·
NC(=O)COc1ccccc1 | – | – | – | – | – | –
CN(C)c1ccnc2sc(C(=O)NCc3ccccc3)c(N)c12 | – | ? | – | ? | – | ?
COc1ccc([C@H]2C[C@H](n3cc(-c4ccc(F)cc4)nn3)[C@@H](O)CN2CC2CCCCC2)cc1 | · | · | · | · | · | –
O=C(Nc1nc2ccccc2s1)NC1CCCCC1 | – | 13µM | – | ? | – | ?
O=C(NCc1ccncc1)C(=O)N/N=C/c1ccc(OCc2ccccc2)cc1 | – | – | – | ? | – | ?
O=C1c2ccc([N+](=O)[O-])cc2C(=O)N1CNc1ccccn1 | – | – | – | – | – | –
Cc1cc(/C=N/NC(=O)c2ccccc2F)c(C)n1-c1ccccc1 | ? | 12.6µM | ? | ? | – | ?
Cn1c2c(c(=O)n(C)c1=O)C(NS(=O)(=O)c1ccccc1)(C(F)(F)F)C(=O)N2 (configuration not stated) | – | – | – | – | – | –
Cc1c(C(=O)NC(=S)Nc2ccc3c4c(cccc24)CC3)cccc1[N+](=O)[O-] | 5.01µM | 2.24µM | – | – | – | –
O=C(CCCN1C(=O)/C(=C/c2ccc(F)cc2)SC1=S)NC1CCS(=O)(=O)C1 (configuration not stated) | 18µM | 4µM | ? | – | – | –
COc1ccc([C@@H]2COc3c(ccc4c3C=CC(C)(C)O4)C2)c(OC)c1 | · | · | · | · | – | –
CCCCCCCCn1c2c(c(=N)c3ccccc31)CCC2 | – | – | – | – | – | –
Cc1cccc(NC(=O)c2ccc(N3CCOCC3)c([N+](=O)[O-])c2)n1 | – | – | – | ? | – | ?
O=c1[nH]c(Nc2nc3ccccc3o2)nc2c1CCCC2 | 10µM | 4µM | ? | ? | – | ?
CCOc1ccc(CNC(=S)N/N=C/c2cccnc2)cc1 | ? | 7.9µM | – | ? | – | –
CN(C)c1ccc(CNn2cnnc2)cc1 | – | – | – | – | – | –
CC(=O)c1ccc(NC(=O)Nc2cccc(Cl)c2)cc1 | – | ? | ? | ? | – | 7.1µM
CN(C)C(=O)CCc1ccc2c3c([nH]c2c1)[C@]1(CCC2CCCC2)[C@@H](C(=O)N2CCOCC2)C[C@H](CC(=O)NCCCn2ccnc2)C(=O)N1CC3 | · | · | – | ? | – | –
O=C(/C=C\c1ccco1)Nc1ccc(N2CCN(C(=O)c3ccccc3)CC2)cc1 | – | – | – | ? | – | –
SMILES | Gal4-VP16 FLuc | RORgamma inh | p53 reactivator | ELG1 DNA repair | Giardia killer | BRCA1 expr up
CN(C)CCN(CC1CCCN(Cc2ccccc2F)C1)C(=O)c1ccc(F)cc1 (configuration not stated) | – | – | 20µM | – | – | –
CCOc1cc(NC(=S)Nc2cccc(OC)c2)c(OCC)cc1NC(=O)C1CC1 | ? | 7.1µM | – | ? | – | –
Cc1nc(C)c(C(=O)NCCC(c2ccccc2)c2ccccc2)o1 | – | ? | – | 5.8µM | – | –
S=C(NCc1ccccc1)NCc1ccco1 | ? | 11µM | – | – | – | –
CCN(CCCNC(=O)c1nn(C)c2c1CS(=O)(=O)c1ccccc1-2)Cc1ccccc1 | – | – | – | – | ? | –
CS(=O)(=O)c1nc(-c2ccc(Br)cc2)cc(-c2ccccc2)c1C#N | ? | 3.2µM | – | 16µM | – | –
CC(c1nccs1)N(C)C(=O)c1ccc(OC2CCN(CCc3ccccc3)CC2)cc1 (configuration not stated) | – | – | – | – | – | –
COc1ccc(NCC(=O)Nc2ccccc2C#N)cc1Cl | – | – | – | ? | – | –
Cc1ccc(-c2cc(-c3ccccc3C)[nH]n2)c(O)c1 | 1.4µM | 0.79µM | ? | ? | – | –
COc1ccccc1OCC(=O)NNC(=O)c1cnccn1 | – | 11.2µM | – | – | – | –
COc1ccccc1N(C)S(=O)(=O)c1ccc(C(=O)NCCc2ccc(F)cc2)cc1 | – | – | – | ? | – | –
CCNC(=O)c1ccc(C2SCC(=O)N2CCc2ccccc2)cc1 (configuration not stated) | – | – | – | – | – | –
CC1(C(=O)NS(=O)(=O)c2cccc(Cl)c2)CCN1C(=O)CCc1cccs1 (configuration not stated) | · | · | · | · | · | –
Cc1ccc(Nc2nc(NCC3CC3)nc3ccsc23)c(C)c1 | · | · | · | · | · | –
Cc1cccc(C)c1NC(=O)CCCSc1nc2ccccc2s1 | – | – | – | – | – | –
COc1ccc2oc(C(=O)OCC(=O)N3CCN(S(=O)(=O)c4ccccc4)CC3)c(C)c2c1 | · | · | – | – | – | –
O=C(CNc1ccccc1)N/N=C/c1ccc([N+](=O)[O-])o1 | ? | – | – | ? | -104.5 | –
COC(=O)c1ccc(C)c(NC(=O)CSc2nc3[nH]c(=O)cc(O)c3s2)c1 | · | · | ? | – | – | –
COc1ccc(Cl)c(-c2cc(C(=O)NCc3ccc(C(F)(F)F)cc3)[nH]n2)c1 | · | · | · | · | · | –
Cc1ccc(CCNC(=O)c2ccc3nc(N4CCC(C)CC4)sc3c2)cc1 | · | · | · | · | · | –
CCCNc1cc(C)oc(=O)c1C(=O)CC | – | – | – | – | – | –
COc1ccccc1/C=C/C(=O)Nc1ccc(S(=O)(=O)Nc2cc(C)nc(C)n2)cc1 | – | – | – | – | – | –
CN1CCN(NC(=O)CN2C(=O)/C(=C/c3ccccc3F)SC2=S)CC1 | – | 0.22µM | – | – | · | ·
Cc1scc(C(=O)N/N=C/c2ccc([N+](=O)[O-])o2)c1C | 7.08µM | 3.98µM | – | – | · | ·
COc1cccc(NC(=O)/C=C/c2ccc([N+](=O)[O-])cc2)c1 | – | – | – | ? | – | –
SMILES | Gal4-VP16 FLuc | RORgamma inh | p53 reactivator | ELG1 DNA repair | Giardia killer | BRCA1 expr up
COc1ccc(CCNC(=O)CCCc2nnc3n(C)c(=O)c4sccc4n23)cc1OC | – | – | – | – | – | –
O=c1c(Cl)c(N2CCCCC2)cnn1-c1nc2ccccc2[nH]1 | 1.3µM | 0.89µM | – | ? | ? | –
CCCNC(=O)c1ccc(Cn2cc(-c3ccc(OC)cc3)nc2C(C)N)cc1 (configuration not stated) | · | · | – | ? | – | 11µM
Cc1cccc(COc2ncnc3nc[nH]c23)c1 | – | ? | – | ? | – | 10µM
CCOc1ccc(N(CC(=O)N/N=C/c2ccccn2)S(=O)(=O)c2ccc(Cl)cc2)cc1 | ? | 10µM | – | – | – | –
NC(=O)NC(CC(=O)NCCc1ccc(S(N)(=O)=O)cc1)c1ccccc1Cl (configuration not stated) | – | – | – | – | – | –
COc1cc(Cl)c(CN2CCCC(CO)(Cc3ccccc3F)C2)cc1OC (configuration not stated) | – | – | – | – | – | –
